Rows were chosen to be rich in hits. Some 4.2% of all compounds tested hit in one or more screens of this group.
MITF act – increases MITF-driven TRPM1 promoter luciferase signal. hit rate 0.75% among 300,000. SK-MEL-5 TRPM1-promoter luciferase, 24 h; % of positive control, neutral wells = 0. activation, % at 12.5 µM. AID 588334;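 active = mean activation of at least 80% with every replicate also reaching 80%; inconclusive = mean reaches 80% but some replicate falls short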
esBAF inh – blocks esBAF chromatin remodeling in mouse ES cells; Bmi1-luciferase knock-in reporter, 24 h; 100% = twice the neutral-well signal; reporter increase, % at 12.5 µM; hit rate 2% among 350,000; AID 602393; in the data active = activation above about 40%; inconclusive = no clear call, values can overlap the other calls;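 note: a rise in the Bmi1 reporter signal indicates esBAF inhibition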
AHR activator – activators of human aryl hydrocarbon receptor | activation, % at 5 µM | AHR-responsive luciferase reporter cells, luminescence | hit rate 2.5% among 320,000 | P35869 | AID 2796; in the data active = activation above about 47%
Target sequence (P35869 whole entry, looked up): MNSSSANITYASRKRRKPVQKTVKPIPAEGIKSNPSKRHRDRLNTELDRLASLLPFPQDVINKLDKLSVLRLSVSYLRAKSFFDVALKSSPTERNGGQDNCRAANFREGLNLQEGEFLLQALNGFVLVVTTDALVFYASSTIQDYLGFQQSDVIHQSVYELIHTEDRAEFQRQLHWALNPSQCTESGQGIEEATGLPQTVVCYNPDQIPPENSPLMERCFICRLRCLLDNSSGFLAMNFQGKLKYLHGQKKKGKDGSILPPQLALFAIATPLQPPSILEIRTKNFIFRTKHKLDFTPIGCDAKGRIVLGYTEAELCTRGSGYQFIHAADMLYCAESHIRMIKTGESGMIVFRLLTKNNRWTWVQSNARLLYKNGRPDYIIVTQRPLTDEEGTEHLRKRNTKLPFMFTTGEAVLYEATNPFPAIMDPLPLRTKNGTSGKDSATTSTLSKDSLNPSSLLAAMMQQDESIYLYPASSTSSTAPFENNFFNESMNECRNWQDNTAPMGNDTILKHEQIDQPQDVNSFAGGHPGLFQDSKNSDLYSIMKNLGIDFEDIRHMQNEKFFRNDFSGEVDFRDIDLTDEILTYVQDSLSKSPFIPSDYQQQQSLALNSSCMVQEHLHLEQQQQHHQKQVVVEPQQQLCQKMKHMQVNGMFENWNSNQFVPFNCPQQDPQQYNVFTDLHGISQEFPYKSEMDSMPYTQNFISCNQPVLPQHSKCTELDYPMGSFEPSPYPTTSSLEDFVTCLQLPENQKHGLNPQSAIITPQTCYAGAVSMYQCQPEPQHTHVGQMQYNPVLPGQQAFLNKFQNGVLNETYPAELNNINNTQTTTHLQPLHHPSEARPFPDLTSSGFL
FXN GAA850 act – increases GAA850 frataxin promoter reporter activity; activation, % at 6 µM; AID 540364; hit rate 0.56% among 360,000; HEK293 lucGAA850 FXN promoter luciferase reporter, 24 h; percent of 10 µM SAHA response;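 active = activation above the average of all compounds screened plus 3 SD, cutoff fixed separately per campaign, cut at about 7.5% in these data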
Wnt act – Wnt/beta-catenin pathway activation; Wnt/beta-catenin reporter cell assay, activator, plate reader; activation, % at 9.35 µM; hit rate 1.2% among 300,000; AID 743398; in the data active = activation above about 30%, passing the limit was not always enough; inconclusive = no clear call, values can overlap the other calls
Of the large screens only hits and unclear results are named; the others gave an inactive call.

COc1cccc(-c2nnc(NC(=O)c3ccco3)s2)c1	Wnt act 35
Cc1cc2ccccc2nc1-c1ccccc1F	none (no result: esBAF inh, AHR activator)
Cc1cc2sc(NC(=O)c3ccco3)nc2cc1Cl	Wnt act 30 (no result: MITF act)
CC1CCN(c2nc3ccc(C(=O)NCCCN4CCCCC4)cc3s2)CC1	esBAF inh 62
Cn1cccc1C(=O)NCC1COc2ccccc2O1 (configuration not stated)	MITF act 88, esBAF inh 55, Wnt act inconclusive (no result: AHR activator)
COc1ccc(OCC(=O)Nc2nc3ccc(NC(C)=O)cc3s2)cc1	none (no result: esBAF inh)
CCOC(=O)N1CCN(C(=O)c2cccc(S(=O)(=O)Nc3ccc(F)cc3)c2)CC1	Wnt act 39 (no result: esBAF inh, AHR activator)
Cc1nc2ccc(N=NC3=C(O)CCCC3=O)cc2s1	none (no result: Wnt act)
Cc1ccc(OCc2cc(C(=O)NC(C)Cc3cnccn3)no2)cc1C (configuration not stated)	none (no result: esBAF inh)
COc1ccc(/C=N/Nc2nc3ccccc3o2)cc1O	Wnt act 62
O=C(c1cc(-c2ccc(Cl)cc2)on1)N1CCCC1	none
CSc1ccc(C2N=C(c3ccccc3)NO2)cc1 (configuration not stated)	AHR activator 58.3 (no result: Wnt act)
COc1ccc(C(=O)Nc2cc(C)on2)c(OC)c1	MITF act 115
CC(=O)c1c(C)[nH]c(C(=O)COC(=O)c2cccnc2Cl)c1C	esBAF inh 52.1
CCCS(=O)(=O)n1nc(-c2ccccc2)cc1N	none (no result: MITF act)
CO[C@@H]1CN(C)C(=O)c2ccc(NC(=O)C3CC3)cc2OC[C@H](C)N(Cc2cccnc2)C[C@@H]1C	none (no result: MITF act, AHR activator, FXN GAA850 act, Wnt act)
Cc1ccc(S(=O)(=O)N[C@H]2CC[C@H](CCn3cc(-c4cccc(F)c4)nn3)O[C@H]2CO)cc1	none (no result: MITF act, AHR activator, FXN GAA850 act, Wnt act)
COc1ccc(-c2nc3cccc(C)n3c2NCc2ccco2)cc1OC	AHR activator 57 (no result: Wnt act)
Cc1ccc(C(=O)N/N=C/c2ccc([N+](=O)[O-])s2)cc1	none (no result: Wnt act)
c1ccc(SCc2nc(-c3ccncc3)no2)cc1	MITF act 91
c1ccc(CCc2ccccc2-c2nc(-c3cccnc3)no2)cc1	none (no result: Wnt act)
O=C(O)CSc1nc2sc3c(c2c(=O)n1-c1ccccc1)CCC3	none
O=C(c1ccc(Cl)c(S(=O)(=O)N2CCCC2)c1)N1CCCCC1	none (no result: esBAF inh)
Cc1ccnc(NC(=S)NC(=O)c2cccs2)c1	Wnt act 34.3 (no result: esBAF inh)
Cc1ccc(-c2csc3nnc(SCC(=O)Nc4nsc(-c5ccccc5)n4)n23)cc1	none (no result: Wnt act)
COc1ccc(OC)c2sc(NC(=O)C(C)C)nc12	none
Cc1nc(C)c(-c2csc(Nc3cccc(O)c3)n2)s1	Wnt act 84.5 (no result: esBAF inh)
NC(=O)c1ccccc1NC(=O)CSc1nc2ccccc2c(=O)[nH]1	none (no result: esBAF inh)
O=c1c2ccccc2cnn1CCOc1cccc(Br)c1	esBAF inh 49
FC(F)Sc1ccc(Nc2ncnc3nc[nH]c23)cc1	MITF act 95 (no result: Wnt act)
COc1ccc(CNC(=S)NCc2ccc(OC(C)C)cc2)cc1	none (no result: esBAF inh)
O=C1c2ccccc2NC(c2ccc(-c3cccc(F)c3)o2)N1O (configuration not stated)	MITF act inconclusive, esBAF inh 84.4, AHR activator 47.4, Wnt act 45.7
Cc1ccc(NC(=O)c2nc3nccc(C)n3n2)cc1S(=O)(=O)N1CCCCC1	esBAF inh 45
COc1ccc(CN(C)C[C@@H]2OCCCC[C@@H](C)Oc3ccc(NS(=O)(=O)c4cn(C)cn4)cc3C(=O)N([C@H](C)CO)C[C@@H]2C)cc1	none (no result: MITF act, AHR activator, FXN GAA850 act, Wnt act)
C[C@@H]1CCCCO[C@@H](CN(C)Cc2ccc3c(c2)OCO3)[C@@H](C)CN([C@@H](C)CO)C(=O)c2cc(NC(=O)Nc3ccc(F)cc3)ccc2O1	none (no result: MITF act, AHR activator, FXN GAA850 act, Wnt act)
COc1ccc(C(=O)NCc2ccc(N3CCN(C)CC3)cc2)cc1	none
CCN1C(=O)[C@H]2[C@@H](c3ccc(C)cc3)N3C(=O)N(c4cccc(F)c4)C(=O)[C@@]3(CC)[C@H]2C1=O	none
COC(=O)c1c(C)[nH]c(C(=O)OCC(=O)c2ccc(C)s2)c1C	MITF act 89.0 (no result: esBAF inh)
NC(=O)c1sc2nc3c(cc2c1N)CCCCCC3	esBAF inh 46
O=C(Nc1nc(-c2ccc(Cl)s2)cs1)c1ccccc1	esBAF inh 50
